Source: PubChem
Hits are enriched below; roughly 3.1% of the tested compounds scored in any of these assays.
PAX8 reporter: inhibitors of PAX8 transcriptional activity in RMG-I cells. RMG-I TPO-luciferase reporter, SteadyGlo, 24 h. inhibition, % at 12.6 µM. hit rate 1.2% among 360,000. AID 652154;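 active means mean replicate inhibition at least 60% with every replicate also reaching 60%; inconclusive means only one of the two criteria is met; inactive means mean below 60% and not all replicates reaching 60%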;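 further: luciferase light reporting Pax8 driven TPO promoter activity; plate controls were median of neutral control wells for no effect and mitoxantrone controls for full effect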
miR122 inh: miR-122 inhibition in Huh7 cells; Huh7 miR-122 Renilla luciferase sensor, 48 h; neutral wells = 0, positive control = 100; activation (reporter increase), % at 12.5 µM; hit rate 0.3% among 340,000; AID 602342;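 active means mean replicate activation score at least 90 and every replicate individually at or above 90; inconclusive means only one of the two criteria met; inactive means neither criterion met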;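 further: higher luciferase means less miR-122 activity so hits act as miR-122 inhibitors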
INS-1E GSIS act: primary screen for activators of insulin secretion dependent on glucose, INS-1E cells, GLuc reporter luminescence. hit rate 0.61% among 370,000. AID 743287. activation, % at 16.6 µM. INS-1E GLuc reporter insulin secretion, 2-3 h;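 active means lowest replicate activation of at least 40%, so every replicate reaches that level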;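 further: 0% = median of neutral control wells and 100% = median of IBMX positive control wells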
EWS-Fli inh: inhibitors of EWS/Fli oncoprotein transcriptional activity; inhibition, % at 12.6 µM; hit rate 0.67% among 350,000; A673 NR0B1-luciferase reporter, viability-normalised; AID 651661;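 active means mean inhibition of at least 50% after viability correction, with every replicate also passing that limit; inconclusive means mean reaches 50% but only one of two replicates passes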;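 further: firefly luciferase signal divided by Alamar Blue viability fluorescence both relative to DMSO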
HIV Env fusion: blocks HIV Env-driven cell-cell fusion; HeLa-JRFL Env/CEM21 cell fusion, luciferase; inhibition, % at 12.3 µM; hit rate 1.1% among 360,000; AID 651610;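 active means mean replicate inhibition score of at least 50 and every replicate individually at or above 50; inconclusive means only one of the two criteria met; inactive means mean below 50 and not all replicates reaching 50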;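 further: 0% = plate neutral controls and 100% = maraviroc near 300 nM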
C2C12 statin: suppression of simvastatin myotoxicity | rescue of ATP level, % at 7.49 µM | hit rate 0.78% among 330,000 | AID 602340 | C2C12 myotubes + simvastatin, ATP luminescence, 48 h; scaled: DMSO 0, geranylgeraniol control 100;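 active means mean ATP rescue above about 67%, or every replicate alone reaching that limit, limit read from the data, passing the limit was not always enough; inconclusive means no clear call, values can overlap the other calls; inactive means mean under the limit and some replicate under it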;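 further: myotubes were challenged with 10 µM simvastatin during compound exposure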
* hit, by the source's call; ? = inconclusive; / = no result shown; [ ] = another dose, or the depositor's remark.

SMILES | PAX8 reporter | miR122 inh | INS-1E GSIS act | EWS-Fli inh | HIV Env fusion | C2C12 statin
COc1ccccc1S(=O)(=O)N1C[C@@H]2N[C@H](C1)C2c1ccc(-c2ccccc2C)cc1 (some centres not stated) | 10.6 | / | 3.1 | -2.1 | / | /
O=C(Nc1ccc(Cl)cc1C(=O)Nc1ccncc1)c1ccco1 | / | -1.9 | 36.2 | / | -8.0 | 91.5*
CNC[C@H]1OCCCC[C@@H](C)Oc2ccc(NC(=O)Nc3cccc4ccccc34)cc2C(=O)N([C@H](C)CO)C[C@H]1C | 34.2 | -3.5[16.7 µM] | -14.1 | 2.5 | 7.2[16.7 µM] | -3.8
O=S(=O)(c1ccc(=S)[nH]c1)N1CCOCC1 | -5.5 | / | 16.4 | 3.7 | 11.0 | 0.6
O=S1(=O)CCO[C@H]2Cc3ccccc3[C@H]2N1Cc1cccc(F)c1 | -6.9 | -1.0 | -38.9 | -14.1 | 1.9 | 3.1
Cc1ccc(Nc2nc(N)nc(CC#N)n2)cc1 | / | 22.0 | / | / | / | 9.9
O=C1CS/C(=N/N=C/c2ccccc2OS(=O)(=O)c2ccccc2)N1 | 17.3 | 3.0 | 13.3 | / | 3.0 | -13.1
CCC(=O)N1c2ccc(S(=O)(=O)CCC(=O)N3CCn4c3nc3ccccc34)cc2CC1C (configuration not stated) | 106.1* | -1.5 | / | / | 15.9 | 19.0
CC(C)c1ccccc1NC(=O)COc1ccc(C(=O)NCCc2ccccc2)cc1 | 1.2 | / | -6.7 | / | 20.2 | /
O=C(CN(c1ccc(Cl)cc1)S(=O)(=O)c1ccc(Cl)c([N+](=O)[O-])c1)NCCc1ccccc1 | 79.4* | 3.8 | 18.2 | 21.8 | 12.5 | /
COc1ccc(S(=O)(=O)N(C)C[C@@H]2Oc3ncc(-c4cc5ccccc5o4)cc3C(=O)N([C@H](C)CO)C[C@@H]2C)cc1 | / | -3.4[16.7 µM] | / | 9.9 | 69.3*[16.7 µM] | 12.1
CCOC(=O)C1=C(CSc2nc3ccccc3s2)NC(=O)NC1c1ccc(OC)cc1 (configuration not stated) | / | / | / | / | 73.1* | /
COc1ccc(-c2cccc(C(=O)Nc3ccc(C)cc3)c2)cc1 | -7.4 | 26.2 | 98.6* | / | -4.5 | -18.8
Cc1cccc(NC(=O)c2cnc3sccn3c2=O)c1 | -99.1 | 25.7 | / | -12.5 | -40.5 | -4.7
O=C(C[C@H]1C[C@H]2c3cc(NC(=O)Nc4ccccc4F)ccc3O[C@H]2[C@H](CO)O1)NCc1ccc(Oc2ccccc2)cc1 | 12.4 | 2.5[16.7 µM] | -3.0 | -0.2 | 12.5[16.7 µM] | 5.8
O=C(CSc1nnc(SCc2ccc(Cl)cc2)s1)N/N=C/c1c[nH]c2ccccc12 | / | / | 96.5* | / | / | /
CCN(CC)S(=O)(=O)c1cc(NC(=O)C2CCN(c3ncnc4sc(C)c(C)c34)CC2)ccc1Cl | 71.8* | -17.6 | -4.6 | 33.3 | 21.2 | -10.6
COc1ccc(C(=O)c2ccccc2O)c(O)c1 | -9.7 | -0.4 | / | -14.7 | / | 5.6
COc1ccc(NS(=O)(=O)c2cc(NC(=O)c3ccc(F)cc3)ccc2OC)cc1 | 7.0 | 108.4* | -13.8 | / | -10.4 | -4.8
Cc1ccc(S(=O)(=O)N/N=C\c2cn(CC(N)=O)c3ccccc23)cc1C | 8.8 | / | 10.9 | 5.9 | 4.8 | -1.4
COCC(=O)Nc1ccc2c(c1)OC[C@@H](C)N(C(=O)NC(C)C)C[C@H](C)[C@@H](OC)CN(C)C2=O | -10.1 | / | 2.7 | 4.2 | 4.2[16.7 µM] | 4.2
CN(C)C(=O)C[C@H]1CC[C@H]2[C@@H](COc3ccc(NC(=O)NCc4ccccc4)cc3C(=O)N2C)O1 | -7.1 | 18.3[16.7 µM] | 5.6 | -7.5 | 6.3[16.7 µM] | 15.7
COc1ccc(S(=O)(=O)Nc2ccc3c(c2)C(=O)N([C@@H](C)CO)C[C@@H](C)[C@@H](CN(C)S(=O)(=O)c2ccc(F)cc2)OCCCC[C@@H](C)O3)cc1 | 56.0 | -6.5[16.7 µM] | -27.7 | 3.1 | 16.9[16.7 µM] | 133.5*
COC(=O)c1ccc(/C=C(/NC(=O)c2ccccc2)C(=O)N2CCOCC2)cc1 | 0.1 | -3.7 | 20.5 | / | 4.1 | -0.9
CC(C)(C)NC(=O)C(=O)N/N=C/c1ccc(Br)cc1 | / | -4.7 | / | / | / | /
SMILES | PAX8 reporter | miR122 inh | INS-1E GSIS act | EWS-Fli inh | HIV Env fusion | C2C12 statin
COc1ccccc1-c1cn(CC[C@@H]2CC[C@H](NC(=O)CCN3CCCCC3)[C@H](CO)O2)nn1 | -13.7 | / | 14.3 | 2.0 | 7.3[16.7 µM] | 0.6
Cc1ccnc(NC(=O)Nc2ccc(F)cc2)c1 | / | -0.5 | / | / | / | /
O=C(C[C@H]1C[C@@H]2c3cc(NS(=O)(=O)c4ccc(F)cc4)ccc3O[C@@H]2[C@@H](CO)O1)N1CCc2ccccc2C1 | 87.0* | -6.0[16.7 µM] | -8.6 | 16.7 | 14.8[16.7 µM] | -4.0
Cn1c(=O)c(Nc2ccc(O)cc2)c2c3c(cccc31)C(=O)c1ccccc1-2 | 83.1* | / | 9.0 | -12.3 | / | /
Cc1c(NC(=O)C(C#N)=C2CCCCC2)c(=O)n(-c2ccccc2)n1C | / | 3.9 | 39.6 | / | / | 105.7*
COc1ccc(C#Cc2ccc([C@H]3[C@H]4CN(C(=O)Nc5ccccc5)CCCCN4[C@H]3CO)cc2)cc1 | -20.5 | 41.8[16.7 µM] | 7.5 | -3.0 | / | /
COc1ccc2[nH]c(C(=O)N/N=C/c3ccc(O)cc3O)cc2c1 | 84.9* | / | -31.1 | 14.9 | -43.1 | -8.9
Cc1cc(=O)n(C)c2ccccc12 | -12.1 | / | 10.3 | 4.8 | 12.6 | /
CN(C)c1cc[n+](CC(=O)Nc2ccc(Cl)c([N+](=O)[O-])c2)cc1 | 62.9* | -1.1 | -0.3 | 18.4 | 9.9 | -317.2
CCC(=O)Nc1ccc2c(c1)C(=O)N(C)C[C@@H](OC)[C@@H](C)CN(CC1CCOCC1)[C@H](C)CO2 | 9.8 | 16.5[16.7 µM] | 9.4 | 2.0 | 14.1[16.7 µM] | -7.9
O=C(COC(=O)c1n[nH]c2ccccc12)NC(=O)NCc1ccco1 | / | -0.8 | / | / | / | 72.6*
CCCNC(=O)Nc1ccc2c(c1)OC[C@@H](C)N(Cc1ccccn1)C[C@@H](C)[C@H](OC)CN(C)C2=O | 10.9 | / | 7.2 | -4.5 | / | -0.9
O=C1/C(=C/c2ccc(C(=O)O)cc2)CCC/C1=C\c1ccc(C(=O)O)cc1 | 3.4 | -5.7 | 15.9 | / | -8.9 | /
C[C@H]1CN([C@@H](C)CO)C(=O)c2cccc(NS(=O)(=O)c3cccs3)c2O[C@@H]1CN(C)Cc1ccc(Oc2ccccc2)cc1 | / | -3.2[16.7 µM] | -20.1 | 1.6 | / | 83.2*
Nc1ccn(C2OC(COP(=O)(O)O)C(O)C2O)c(=O)n1 (configuration not stated) | 11.6 | 23.6 | 2.0 | 49.6 | 82.2* | /
CO[C@@H]1CN(C)C(=O)c2cc(NC(=O)C3CC3)ccc2OC[C@@H](C)N(Cc2ccccc2C(=O)O)C[C@H]1C | 11.6 | / | / | -8.5 | -4.4[16.7 µM] | -0.3
